PI5P4Ka inh – inhibitors of human PI5P4K alpha; PI5P4Kalpha enzyme, ADP-Glo luminescence, 60 min; stronger effect = lower value; max response, %; P48426; 330,000 tested, 1.2% active; AID 652105; active = max response of -50% or lower; inconclusive = between -30% and -50%; inactive = -30% or higher; also: value at the top dose of about 77 µM
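PI5P4Kalpha ADP-Glo assay; 5 microM ATP final; 60 min RT reaction; HEPES pH 7.4/EGTA/CHAPS, 5% DMSO; controls lacking substrate or enzyme; luminescent end-point.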
KAT2A inh – blocks human GCN5L2 histone acetyltransferase. Q92830. GCN5L2 HAT assay, ThioGlo1 CoA-SH fluorescence. Potency, µM (doses to about 58.9 µM), for inactives: top-dose activity change, negative = inhibition, usual class: inhibitors. 390,000 tested, 0.21% active; also: potency is read from the fitted curve at half-maximal effect
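Titration-based screen in which CoA formation is detected via maleimide probe ThioGlo1 (50uM) turning fluorescent on thiol reaction; substrates H3(1-25) 75uM and acetyl-CoA 70uM, GCN5L2 20nM, 20 min incubation at room temperature.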
Pin1 inh – human Pin1 inhibition; Potency, µM (doses to about 115 µM), for inactives: at the highest dose activity, negative = inhibition, hits mostly inhibitors; Pin1 FP peptide displacement, HiFluor488, 10 min; Q13526; AID 504891; 390,000 tested, 0.009% active; active = well fitted inhibition curve with a large enough effect in the polarisation, with a control signal flat, not every such curve was filed as active; inconclusive = small, poorly fitted or top-dose-only effect, or effect the other way, or a change in a side signal; inactive = no such curve, though single readings can be large or run the other way; the % refers to the polarisation; also: potency is read from the fitted curve at half-maximal effect
Target sequence (Q13526 whole entry, looked up): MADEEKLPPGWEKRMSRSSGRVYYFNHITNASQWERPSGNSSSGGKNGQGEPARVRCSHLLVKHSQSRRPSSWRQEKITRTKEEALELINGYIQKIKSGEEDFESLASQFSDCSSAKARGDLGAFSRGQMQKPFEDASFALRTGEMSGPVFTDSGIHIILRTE
GoLoco inh red – blocks human Gai1 binding to RGS12 GoLoco peptide, red readout; 230,000 tested, 0.44% active; P63096; Gai1:RGS12 GoLoco peptide FP, rhodamine, 10 min; Potency, µM (highest dose often 61.6 µM), for the others: at the highest dose activity, negative = inhibition, most hits filed as inhibitors; active = well fitted inhibition curve with a large enough effect, not every such curve was filed as active; inactive = no such curve, though single readings can be large or run the other way; also: potency is read from the fitted curve at half-maximal effect; nearly all actives have a fitted effect of over 30% in size
PI4K2A inh – inhibitors of human PI4K2A | 420,000 tested, 0.13% active | Q9BTU6 | AID 1346378 | activity change, negative = inhibition, % at 76.9 µM | purified PI4K2A, ADP-Glo luminescence, 1 h; stronger effect = lower value; in the data active = activity change below about -50%; inconclusive = mostly about -30% to -49%;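 also: -100% = wells without enzyme as full effect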
Target sequence (Q9BTU6 whole entry, looked up): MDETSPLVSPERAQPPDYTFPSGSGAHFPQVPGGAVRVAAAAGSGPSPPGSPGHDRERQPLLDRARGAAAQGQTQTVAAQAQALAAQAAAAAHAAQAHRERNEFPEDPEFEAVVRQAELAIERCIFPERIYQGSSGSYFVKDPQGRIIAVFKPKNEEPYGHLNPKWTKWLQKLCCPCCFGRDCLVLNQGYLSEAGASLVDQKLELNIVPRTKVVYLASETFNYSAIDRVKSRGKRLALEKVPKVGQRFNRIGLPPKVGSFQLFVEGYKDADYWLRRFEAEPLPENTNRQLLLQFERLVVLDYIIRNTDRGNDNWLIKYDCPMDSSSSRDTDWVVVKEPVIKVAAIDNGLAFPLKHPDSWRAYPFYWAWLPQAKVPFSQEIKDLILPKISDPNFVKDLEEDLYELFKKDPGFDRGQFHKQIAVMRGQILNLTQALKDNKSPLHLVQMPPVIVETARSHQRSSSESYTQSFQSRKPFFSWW
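PI4K2A activity was measured by ADP-Glo luminescence: enzyme (4 ug/mL stock) and phosphatidylinositol (1.2 mM stock) in Tris pH 7.5/MgCl2/EGTA/Triton X-100 buffer were reacted with ATP (300 microM stock) for one hour at ambient temperature.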
PGK inhibitor – inhibitors of T. brucei phosphoglycerate kinase. AID 602233. Potency, µM (titrated, usually from 57.5 µM), without a hit: top-dose activity change, negative = inhibition, most hits filed as inhibitors. 380,000 tested, 0.043% active. PGK/GAPDH coupled, Kinase-Glo luminescence, 60 min; also: potency is read from the fitted curve at half-maximal effect; nearly all actives have a fitted effect of over 60% in size
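Luminescent ATP detection (Kinase-Glo Plus) follows a 60-minute room-temperature incubation, with wells lacking PGK as controls. Buffer: 100 mM TEA (pH 7.6), 5 mM MgCl2, 0.01% Tween-20. Coupling enzyme GAPDH (100 nM final) supplies unstable 1,3-BPG in-well.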
An asterisk follows results filed as active; i = inactive; u = inconclusive; x = no result shown. An excerpt weighted towards active compounds, which were near 1.2% of everything screened. Unless noted, calls follow the shape of the dose curve; as a rule, active = well fitted curve in the direction sought with a large enough effect; inconclusive = small, poorly fitted or top-dose-only effect, or another doubt; inactive = no such curve, though single readings can be large; an effect the other way counts as inactive or inconclusive. Unless noted, % is scaled to controls: 0 for no effect and ±100 for the full control effect.

SMILES | PI5P4Ka inh | KAT2A inh | Pin1 inh | GoLoco inh red | PI4K2A inh | PGK inhibitor
C=C1c2c(Cl)ccc(O)c2C(O)=C2C(=O)[C@]3(O)C(O)=C(C(N)=O)C(=O)C(N(C)C)C3C(O)C12 (stereo partly specified) | x | 25.1µM* | x | -8.3% | x | x
Cc1ccc(/C=C2/SC(=O)NC2=S)o1 | -93.0* | u | u | 5.01µM* | -9.8 | -10.5%
CC(=O)N1CCc2cc(S(=O)(=O)NC(C(=O)N3CCN(c4ccccc4F)CC3)C(C)C)ccc21 (stereo unspecified) | 0.1 | x | 11.8% | x | -3.6 | -10.4%
O=C(N/N=C\C=C\c1ccco1)c1cc(-c2ccc3ccccc3c2)n[nH]1 | -68.2* | -21.0% | u | 17.1% | u | x
Cc1cc2occ(CC(=O)NC3CCCc4ccccc43)c2cc1C (stereo unspecified) | -0.8 | 0.8% | 2.8% | 0.4% | 2.2 | -4.7%
N#CC1=C(N)n2c(s/c(=C\c3cccs3)c2=O)=C(C#N)C1c1cccs1 (stereo unspecified) | -56.2* | -19.3% | u | x | -0.7 | -13.0%
CC(C)COc1cccc(C(=O)NNC(=O)C2COc3ccccc3O2)c1 (stereo unspecified) | 0.7 | -1.8% | -0.5% | x | 0.9 | 3.2%
COc1ccc(C(=O)COC(=O)/C=C/c2ccccc2)c(OC)c1 | -60.6* | u | u | x | -13.7 | 1.9%
Cc1c(C(=O)O)sc2nc(SCC(=O)Nc3ccc(S(=O)(=O)NCCCC(=O)O)cc3)[nH]c(=O)c12 | -69.9* | -4.3% | 1.1% | 7.1% | -3.4 | x
COc1ccc(/C=C2\SC(=O)NC2=S)cc1OC | -70.4* | -3.6% | u | 38.4% | -6.1 | 4.3%
O=C(Cn1sc2ccccc2c1=O)Nc1ccc(Br)cc1 | -83.1* | x | x | x | -7.2 | -2.6%
N#CC1=C2SCN(Cc3ccco3)CN2C(=O)CC1c1ccccc1F (stereo unspecified) | x | -13.5% | -7.9% | -14.8% | 1.6 | -4.1%
Clc1nssc1=Nc1nncs1 | -55.3* | 2.24µM* | -0.4% | x | -27.5 | -3.1%
NCCC[C@@H](CC(=O)N[C@@H]1CCNC[C@H]1C(=O)N[C@H](CC(=O)N[C@@H](CCC(=O)O)CC(=O)O)Cc1c[nH]c2ccccc12)NC(=O)C[C@H](Cc1ccccc1)NC(=O)[C@@H]1CCCC[C@H]1N | x | x | x | -0.2% | x | x
N#Cc1sc2nc(-c3ccccc3)cc(-c3ccco3)c2c1N | -99.9* | -5.0% | u | 23.0% | u | -2.2%
O=C1C(=Cc2cn(-c3ccccc3)nc2-c2ccc(OCc3ccccc3F)cc2)SC(=S)N1CCS(=O)(=O)O | -78.8* | x | x | x | -2.4 | x
CNCc1ccccc1Sc1cccc(O)c1 | 16.5 | -0.2% | 3.1% | 1.8% | 5.2 | 0.7%
CCCCCc1c2c(cc(O)c1C(=O)O)OC(=O)c1c(cc(OC)cc1C(=O)CCCC)O2 | u | u | 17.8µM* | 6.8% | -0.3 | -10.4%
COc1cc(C(=O)NC2CC3CCCC(C2)N3C2CC2)cc(OC)c1OC (stereo unspecified) | 2.5 | 1.7% | -0.6% | -2.5% | -0.1 | -4.9%
O=C1/C(=N\O)Cc2ccccc21 | x | -3.4% | -3.7% | -22.2% | -1.6 | -9.5%
CC(c1ccccc1)N1C(=O)c2ccc(C(=O)Nc3ccccc3C(=O)O)cc2C1=O (stereo unspecified) | u | u | u | x | -1.7 | -2.5%
O=C(NC1CCCCC1)C(C1CC1)n1c(=O)c(-c2ccco2)nc2ccccc21 (stereo unspecified) | u | x | x | x | -7.7 | x
O=C(N/N=C/c1c(O)n(-c2ccccc2Cl)c(=O)c2ccccc12)C1COc2ccccc2O1 (stereo unspecified) | -53.2* | -9.1% | u | 138.4% | 3.3 | 7.9%
COC1=C(Br)C(=O)c2ncccc2C1=O | u | x | x | x | -55.1* | u
O=C1C(=O)c2cccnc2-c2ncccc21 | -21.9 | x | x | x | -73.8* | x
SMILES | PI5P4Ka inh | KAT2A inh | Pin1 inh | GoLoco inh red | PI4K2A inh | PGK inhibitor
CCc1nc2c(OCc3c(C)noc3C)cccn2c1N(C)C(=O)C(C)C | 0.1 | x | x | x | 0.2 | x
CC(C)(C)NC(=O)C(c1cccc2ccccc12)n1c(=O)c(-c2ccccc2)nc2ccccc21 (stereo unspecified) | 3.0 | x | x | x | -0.3 | x
COCCCNC(=O)c1oc2ccc(S(=O)(=O)N(C)C3CCCCC3)cc2c1C | 0.9 | 4.0% | -11.7% | x | -2.1 | -8.6%
Cc1ccc2[nH]c(C(=O)NCCN3CCCC3)cc2c1 | 2.8 | -2.1% | 10.4% | x | 0.8 | 8.0%
O=C1C(Cc2c[nH]c3ccccc23)NC(=S)N1Cc1ccccc1 (stereo unspecified) | 3.2 | -7.7% | 1.2% | -4.7% | -9.6 | i
O=C1CCn2c1c(O)c1ccccc1c2=O | 9.0 | x | u | x | u | -7.6%
N#CCOc1coc(CN2CCN(c3cccc(Cl)c3)CC2)cc1=O | -8.9 | u | -2.6% | x | 0.0 | -8.4%
C[N+](C)(C)CCOC(=O)C1(c2ccccc2)CCCC1 | -4.8 | 2.5% | -5.7% | 7.08µM* | 0.0 | -6.4%
OC1CCCN(CC(O)COC(c2ccc(F)cc2)c2ccc(F)cc2)C1 (stereo unspecified) | 1.4 | -6.2% | -0.1% | x | -0.6 | 1.4%
Cc1cc(C)n(C/C=C/Cn2nc(C)cc2C)n1 | x | -3.8% | -6.3% | 6.1% | 2.6 | -0.2%
Cc1ccc(-c2cc(-c3ccc(C)o3)nc(N)c2C#N)cc1 | -90.1* | u | u | 8.0% | -3.3 | -7.4%
N=C1CCC(=N)c2c1c(O)c1ccccc1c2O | -71.8* | u | u | 8.4% | u | -24.8%
O=C(/C=C/c1cc[n+](CC(=O)c2ccc3cccc4c3c2CC4)cc1)c1ccc2cccc3c2c1CC3 | -69.0* | -22.2% | u | 41.4% | 0.3 | -1.6%
CCOc1ccc(/C=C2\SC(=S)NC2=O)cc1OC | -78.4* | -1.0% | 13.6% | 12.6% | 0.9 | 0.8%
CCOC(=O)N1CCN(C(=O)C2CCN(c3nnc(-n4cccc4)s3)CC2)CC1 | -2.5 | 0.2% | -8.3% | x | -0.3 | -3.5%
CCN(Cc1ccccc1)C(=O)c1c(-c2ccccc2Cl)noc1C | 0.1 | -12.4% | -6.3% | x | 9.2 | i
COc1ccc(C(=O)Nc2nnc(Cc3cccs3)s2)cc1OC | -1.1 | -2.0% | 43.0% | 23.1% | -5.4 | 1.9%
CC1(c2ccc3c(c2)OCCO3)NC(=O)N(CC(=O)c2ccc[nH]2)C1=O (stereo unspecified) | -53.2* | -1.0% | 6.9% | x | -12.9 | -11.8%
O=C(O)c1ccc(N/N=C/c2ccc3c(c2)OCO3)cc1 | u | -20.2% | 7.9% | -3.3% | -66.8* | u
O=C(NCc1cccc(Br)c1)c1cccn1-c1nnc(N2CCCCC2)s1 | x | -3.8% | 0.8% | x | -2.6 | -15.9%
Cc1ccc(C)c(S(=O)(=O)N2CCN(C(=O)/C=C/c3ccco3)CC2)c1 | -61.1* | u | 4.2% | x | u | -12.0%
CCCCOC(=O)n1c(=S)oc2cc(Cl)ccc21 | -55.3* | -14.9% | -6.2% | 4.2% | -15.1 | -1.0%
C=C1c2cccc(O)c2C(O)=C2C(=O)[C@]3(O)C(O)=C(C(N)=O)C(=O)[C@@H](N(C)C)[C@@H]3[C@@H](O)[C@H]12 | -57.9* | -11.7% | x | -44.8% | u | -4.4%

Compound activity as filed in PubChem BioAssay.
